Drawing on PubChem BioAssay AID651640 (Broad Institute, 2012), this text covers CPE inhibition for 71 molecules.

Several values for one entry are separate records, joined by “and”; a condition that tells them apart may be missing. Equal entries are not always repeated. Out of some 350,000 compounds screened, about 6,000 (1.7%) were called active. Inconclusive results (about 5%) are left out. Cut-off read from the data, not from the text of the source: active = CPE inhibition above about 20% (passing the limit was not always enough); inconclusive = no clear call, values can overlap the other calls; tested in BHK-21 cells. For the sample, actives were picked, then their nearest neighbours and some compounds at random. Some structures have more than one record in an assay (separate samples or runs), and their calls can disagree.

The assay in a line: inhibitors of DENV2 cytopathic effect, primary screen, cell-based, plate reader, single concentration (AID 651640).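 Note: 0% = median of neutral control wells and 100% = median of positive control wells.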 Particulars: DENV2-infected cells, cytopathic effect rescue, at 9.99 µM, stronger effect = higher value. In general terms: Damage to the host cells serves as the signal in cytopathic effect assays.
As for `COc1ccc(NC(=O)Nc2ccc3c(c2)OC[C@@H](C)NC[C@@H](C)[C@H](OC)CN(C)C3=O)cc1`, the CPE inhibition is -3.84% (inactive).

With `CCN1[C@@H]2c3ccc(C4=CCCC4)c(=O)n3C[C@@H]2[C@@H](CO)[C@@H]1C(=O)NCc1ccccn1`, the CPE inhibition was -1.73% (inactive).

In the case of `COc1ccc(C2=NN(C(=O)CCC(=O)O)C(c3cccs3)C2)cc1OC` (centres undefined), the CPE inhibition was -2.94% (inactive).

On to `COc1ccccc1CNC(=O)C[C@H]1CC[C@@H](NC(=O)CN(C)C)[C@@H](CO)O1`, for which the CPE inhibition is -1.02% (inactive).

Turning to `C[C@H]1CN([C@@H](C)CO)C(=O)Cc2cc(NC(=O)Nc3ccc(F)cc3)ccc2O[C@H]1CN(C)S(=O)(=O)c1ccccc1`, the CPE inhibition is 1.86% (inactive).

Consider `O=C(c1cccc(F)c1)N1C[C@H]2[C@@H](c3ccccc31)[C@@H](CO)N2C(=O)Cc1ccccc1`, for which the CPE inhibition was -5.94% (inactive).

For the molecule `C[C@@H]1CN([C@H](C)CO)C(=O)c2cc(NS(C)(=O)=O)ccc2O[C@@H]1CN(C)S(C)(=O)=O`, the CPE inhibition was -0.244% (inactive).

Regarding `CCC(=O)N(C)C[C@H]1Oc2ncc(C#C[C@@H](C)O)cc2C(=O)N([C@@H](C)CO)C[C@H]1C`, the CPE inhibition is 9.17% (inactive).

Regarding `C[C@H](CO)N1C[C@H](C)[C@H](CN(C)S(=O)(=O)c2cccs2)Oc2c(NS(=O)(=O)c3ccc(Cl)cc3)cccc2C1=O`, the CPE inhibition was 24.5% (active).

Turning to `C[C@@H]1CN([C@@H](C)CO)C(=O)c2cc(NC(=O)Nc3cccc4ccccc34)ccc2O[C@@H]1CN(C)Cc1ccc(-c2ccccc2)cc1`, the CPE inhibition is 6.66% (inactive).

`C[C@H](O)C#Cc1ccc([C@@H]2[C@@H](CO)N3CCCCN(C(=O)c4ccc(F)cc4)C[C@H]23)cc1`: the CPE inhibition is 4.05% (inactive).

On to `CCCC#Cc1cnc2c(c1)C(=O)N([C@H](C)CO)C[C@@H](C)[C@@H](CN(C)C(=O)C1CCOCC1)O2`, for which the CPE inhibition is -8.59% (inactive).

Take `C/C=C/c1ccc([C@@H]2[C@@H](CO)N(CC3CCCC3)C23CN(S(=O)(=O)CC)C3)cc1`: the CPE inhibition is -5.75% (inactive).

Regarding `C[C@@H]1CN([C@H](C)CO)C(=O)c2cc(NC(=O)Nc3ccc(F)cc3)ccc2O[C@@H](C)CCCCO[C@@H]1CN(C)S(=O)(=O)c1cn(C)cn1`, the CPE inhibition is 2.14% (inactive).

Consider `O=C(C[C@@H]1CC[C@H]2[C@@H](COC[C@H](O)CN2C(=O)Nc2ccc(Cl)cc2)O1)NCC1CC1`, for which the CPE inhibition was 6.37% (inactive).

Take `CCCCc1nc2cc(C(=O)NCCc3cnn(C)c3)ccc2o1`: the CPE inhibition was 36% (active).

Turning to `Cc1noc(C)c1S(=O)(=O)N(C)C[C@@H]1OCc2ccccc2-c2ccccc2C(=O)N([C@@H](C)CO)C[C@H]1C`, the CPE inhibition is 4.05% (inactive).

Consider `O=C(C1CCC1)N1C[C@@H]2N[C@H](C1)C2c1ccc(-c2cncnc2)cc1` (some centres undefined), for which the CPE inhibition was 10.6% (inactive).

Consider `CN(C)c1ccc2c(c1)[C@H]1C[C@H](CC(=O)O)O[C@H](CO)[C@H]1O2`, for which the CPE inhibition was 0.102% (inactive).

On to `Cc1ccc(C)c(CN2CCC(CNC(=O)C3CCCN(c4ncnc5c4nc4n5CCCCC4)C3)CC2)c1` (centres undefined), for which the CPE inhibition was 3.53% (inactive).

Turning to `C[C@@H]1CN([C@@H](C)CO)C(=O)Cc2cc(NC(=O)Nc3ccc(F)cc3)ccc2O[C@@H]1CN(C)S(=O)(=O)c1ccccc1`, the CPE inhibition was 76.2% (active).

Turning to `COc1cc(CN2CC3(CN(S(=O)(=O)c4cn(C)cn4)C3)c3c(n(C)c4cc(OC)ccc34)[C@H]2CO)cc(OC)c1`, the CPE inhibition is 58.8% (active).

For the molecule `CCNC[C@@H]1[C@@H](c2ccccc2)[C@@H](CO)N1C(=O)Cc1ccccn1`, the CPE inhibition was -0.972% (inactive).

In the case of `CCOC(=O)[C@]12CCCC=C1N(Cc1ccc3c(c1)OCO3)C(=O)[C@H](CC(=O)NCc1cccs1)C2`, the CPE inhibition is 66.5% (active).

Regarding `COc1cccc(NC(=O)N[C@@H]2CC[C@H](CC(=O)Nc3ccccc3)O[C@@H]2CO)c1`, the CPE inhibition is 3.12% (inactive).

Regarding `CC(C)NC(=O)N1C[C@H]2[C@@H](c3ccccc31)[C@H](CO)N2C(=O)c1ccccc1F`, the CPE inhibition is -10% (inactive).

In the case of `COC(=O)C[C@H]1CC[C@H]2[C@@H](COc3ccc(NC(=O)C4CC4)cc3C(=O)N2C)O1`, the CPE inhibition is -4.57% (inactive).

Take `COc1ccccc1C(=O)NCCC(=O)NN1C(=O)NC2(CCCCC2)C1=O`: the CPE inhibition is 0.164% (inactive).

`Cc1ccc(O)c(CCc2ccccc2)n1`: the CPE inhibition was 1.33% (inactive).

For the molecule `CCO[C@@H]1OC(C(=O)NCc2nc3ccccc3[nH]2)=C[C@H](C2CCCCC2)[C@H]1CCCO`, the CPE inhibition was 5.22% (inactive).

Turning to `Cc1noc(C)c1NC(=O)N(C)C[C@@H]1Oc2ccc(NC(=O)Nc3cccc4ccccc34)cc2CC(=O)N([C@@H](C)CO)C[C@H]1C`, the CPE inhibition is 3.02% (inactive).

For the molecule `C[C@@H]1CCCCO[C@@H](CN(C)Cc2ccc(C(=O)O)cc2)[C@H](C)CN([C@@H](C)CO)C(=O)c2cc(NC(=O)Nc3ccc(C(F)(F)F)cc3)ccc2O1`, the CPE inhibition was 17.1% (inactive).

As to `CCOc1ccc(C(=O)Nc2ccc(CN3CCOCC3)cc2)cc1Cl`, the CPE inhibition was 29.8% (active).

As for `O=C(OCc1ccccc1)N1CCC2CC1c1ccc(-c3ccc4c(c3)OCO4)cc12` (centres undefined), the CPE inhibition was 59.5% (active).

Turning to `C[C@@H]1CN([C@@H](C)CO)C(=O)Cc2cc(NC(=O)Cc3ccccc3)ccc2O[C@H]1CN(C)Cc1ccc(C(=O)O)cc1`, the CPE inhibition is -5.69% (inactive).

As to `C[C@@H]1CCCCO[C@@H](CN(C)S(=O)(=O)c2ccccc2)[C@@H](C)CN([C@@H](C)CO)C(=O)c2cc(NS(=O)(=O)c3cn(C)cn3)ccc2O1`, the CPE inhibition is -3.06% (inactive).

As for `Cc1ccc(S(=O)(=O)N(CCc2ccccc2)c2ccc3c(c2)C2CC3CCN2C(=O)OCc2ccccc2)cc1` (centres undefined), the CPE inhibition is -3.72% (inactive).

In the case of `Cc1ccc(CN2CCCOCCS2(=O)=O)cc1`, the CPE inhibition was 40.2% (active).

As to `C[C@@H]1CN([C@H](C)CO)C(=O)c2cc(NS(=O)(=O)c3ccc(F)cc3)ccc2O[C@H]1CN(C)Cc1ccncc1`, the CPE inhibition was -0.549% (inactive).

For the molecule `Nc1c(C(=O)c2cccs2)sc2nsc(SCCN3CCCCC3)c12`, the CPE inhibition is 29.4% (active).

For `C[C@@H]1CN([C@H](C)CO)C(=O)c2cc(NC(=O)CCCCCC(=O)Nc3ccccc3N)ccc2O[C@@H]1CN(C)Cc1ccncc1`, the CPE inhibition is -1.11% (inactive).

In the case of `CC=Cc1ccc2n(c1=O)C[C@@H]1[C@@H](CO)[C@H](C(=O)NCCc3ccccc3)N(C(C)=O)[C@H]21` (mixture of isomers), the CPE inhibition is -2.04% (inactive).

On to `Cc1c(CCC(=O)O)c(=O)oc2c(C)c(OCc3ccccc3Cl)ccc12`, for which the CPE inhibition is -5.66% (inactive).

As for `COc1ccccc1CN1[C@@H]2CNC[C@H]1C2c1ccc(-c2cccc(C#N)c2)cc1` (some centres undefined), the CPE inhibition is 9% (inactive) and 53.2% (active).

As to `CNC[C@@H]1Oc2cc(C#Cc3ccc(F)cc3)ccc2S(=O)(=O)N([C@@H](C)CO)C[C@H]1C`, the CPE inhibition was 7.09% (inactive).

Consider `CN(C)CC(=O)N[C@@H]1CC[C@@H](CCn2cc(C3CC3)nn2)O[C@H]1CO`, for which the CPE inhibition is 13.8% (inactive).

Regarding `CC=Cc1ccc2n(c1=O)C[C@@H]1[C@@H](CO)[C@H](C(=O)NC3CCCC3)[C@H]2N1C(=O)c1cnccn1` (mixture of isomers), the CPE inhibition was 2.52% (inactive).

On to `CCCCCCSc1ccc(-c2nc3ccc(Cl)cn3c2NCc2ccccc2)cc1`, for which the CPE inhibition was 3.27% (inactive).

For `CCOC(=O)/C=C/c1ccc(C(F)(F)F)cc1S(=O)(=O)NC(C)(C)C`, the CPE inhibition is 23.6% (active).

For the molecule `CO[C@@H]1CN(C)C(=O)c2cc(NC(=O)C3CC3)ccc2OC[C@H](C)N(C(=O)c2ccccc2F)C[C@H]1C`, the CPE inhibition is -0.841% (inactive).

On to `O=C(C[C@@H]1C[C@@H]2c3cc(NC(=O)NC4CCCC4)ccc3O[C@@H]2[C@H](CO)O1)NCC(F)(F)F`, for which the CPE inhibition was 7.08% (inactive).

As to `C=CCOc1c(CNn2cn[nH]c2=S)cccc1OC`, the CPE inhibition is -7.79% (inactive).

With `O=C(NCCCN1CCCCC1)C1CC(=O)N(CCc2ccccc2)C1` (centres undefined), the CPE inhibition was 4.06% (inactive).

As to `Cc1ccccc1C1=NC(C(F)(F)F)(C(F)(F)F)c2c(n(-c3ccc(F)cc3)c(=O)[nH]c2=O)N1`, the CPE inhibition is 22.3% (active).

Consider `O=C(Cc1ccccc1)N1C[C@@H]2[C@H](c3ccccc31)[C@@H](CO)N2C(=O)C1CC1`, for which the CPE inhibition is -0.201% (inactive).

Regarding `CC(=O)N[C@@H]1CC[C@@H](CCNC(=O)C2CC2)O[C@H]1CO`, the CPE inhibition is 1.82% (inactive).

With `O=C1NC[C@@H](c2ccccc2)OC(=O)[C@H](Cc2ccc(F)cc2)CC/C=C/C[C@H]1CC(=O)N(CCO)Cc1ccccc1`, the CPE inhibition was -5.29% (inactive).

For the molecule `COc1cccc(-c2ccc(C3[C@H]4CNC[C@@H]3N4C(=O)Nc3ccc(F)cc3)cc2)c1` (some centres undefined), the CPE inhibition is -1.4% (inactive) and 18.6% (inactive).

Turning to `O=C(NCc1ccccc1)[C@@H]1CCCN1C(=O)[C@H]1CCCN1C(=O)c1cccc(Cl)c1`, the CPE inhibition is -9.03% (inactive).

For the molecule `C[C@@H]1CN([C@@H](C)CO)C(=O)c2cccc(NC(=O)Nc3ccc(F)cc3)c2O[C@H]1CN(C)C(=O)Nc1ccc(F)cc1`, the CPE inhibition is 14.7% (inactive).

For the molecule `CC(Oc1ccc(Br)cc1)C(=O)NCC(c1ccco1)N1CCCCC1` (centres undefined), the CPE inhibition was -0.377% (inactive).

In the case of `COc1ccc2c3c([nH]c2c1)[C@H](CO)N(C(=O)Nc1ccc(F)cc1)CC31CCN(C(=O)Nc2c(C)noc2C)CC1`, the CPE inhibition was -3.75% (inactive).

Turning to `Cc1ccc2c(c1)NC(=O)[C@@]1(C)[C@@H](c3ccccc3)[C@H]3COc4ccc(Cl)cc4[C@@H]3N1C2=O`, the CPE inhibition is 82.7% (active).

Regarding `O=C(C[C@@H]1CC[C@H](NS(=O)(=O)c2ccc(F)cc2)[C@@H](CO)O1)NCc1ccccc1F`, the CPE inhibition is 1.66% (inactive).

Turning to `O=C1CCC/C=C/C[C@@H](CC(=O)N(CCO)Cc2ccccc2)C(=O)NC[C@H](c2ccccc2)O1`, the CPE inhibition was 85.4% (active).

Regarding `COCCN1C(=O)N[C@@H](CCc2ccccc2)[C@H](C(C)=O)[C@H]1C`, the CPE inhibition was -5.61% (inactive).

With `CCN1C(=O)N[C@@H](CCc2ccccc2)C(C(=O)OC)=C1C`, the CPE inhibition is -5.47% (inactive).

Turning to `CCC(=O)N(C)C[C@@H]1Oc2cc(C#C[C@H](C)O)ccc2S(=O)(=O)N([C@H](C)CO)C[C@@H]1C`, the CPE inhibition is 8.89% (inactive).

For the molecule `C[C@@H](O)C#Cc1ccc([C@@H]2[C@@H](CO)N3CCCCN(C(=O)c4ccc(F)cc4)C[C@@H]23)cc1`, the CPE inhibition is 2.55% (inactive).

In the case of `O=C(CN1CCOCC1)Nc1ccccc1`, the CPE inhibition is 1.83% (inactive).

Take `C[C@@H]1CCCCO[C@H](CN(C)Cc2ccccc2)[C@@H](C)CN([C@H](C)CO)C(=O)c2cc(NC(=O)Cc3ccccc3)ccc2O1`: the CPE inhibition is -14% (inactive).
